What all share (assay): NCI-60 one-dose screen, 48 h (100 = growth as untreated, 0 = no growth, -100 = all killed)
Conditions in all cases: 10 µM unless noted

Test [1] deals with DU-145 prostate.
Test [2] deals with K-562 leukemia.
Test [3] relates to MALME-3M melanoma.
Test [4] relates to MDA-MB-231 breast.
The subject of test [5] is RXF 393 renal.
Test [6] relates to SF-268 CNS.
In test [7] the test system is SF-295 CNS.
For test [8], the system named is SF-539 CNS.
The test system of test [9] is UACC-257 melanoma.
Test [10] has as its system M14 melanoma.
In test [11] the test system is HCT-15 colon.
Test [12] concerns HT29 colon.
Test [13] deals with SNB-75 CNS.
Test [14] has as its system SNB-19 CNS.
Test [15] deals with U251 CNS.
For test [16], the system named is PC-3 prostate.
In test [17] the test system is SK-MEL-5 melanoma.
The subject of test [18] is UACC-62 melanoma.
In test [19] the test system is LOX IMVI melanoma.
The subject of test [20] is SK-MEL-28 melanoma.

This is part of a sample that, as a whole, favours compounds with a hit. Of some 83,000 tested, about 20% had one in any assay.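 Results are percent growth after 48 hours of single-concentration exposure. 100 means growth as in untreated cells, lower positive values show inhibition; negative values down to -100 show cell death.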 A number with no mark means an inactive call. Activity calls are given as the source filed them. How the source made its calls: active means growth percent below 10; inactive means the rest.

Regarding `COc1ccc(C(=O)c2cc3c(N)c(C(=O)Nc4ccc(C)cc4)sc3nc2C)cc1`, the growth in test [1] was 17.3%; in test [2] it was 13.6%; in [3] it was 36.1%; in test [4], 22%; in test [5], -20.4% (active); in [6], 39.4%. The growth in [7] is 10% (active); in test [8], -16% (active); in test [9], 58.1%; in test [10] it was 17.3%; in [11] it was 11.5%; in test [12], 9.18% (active). Further, the growth in test [13] was -2.41% (active); in test [14], 28.9%; in test [15], 19.2%; in test [16] it was 25.1%; in [17], 6.93% (active); in [18], 30.6%. The growth in test [19] is 39.2%; in [20], 54%.

`Fc1ccc(CNc2c3ccccc3nc3ccccc23)c(F)c1`: the growth is 50.9% in [1]; 22.5% in test [2]; 69.5% in test [3]; 44.4% in test [4]; 34.5% in [5]; 68.6% in [6]. Also, the growth is 40.4% in test [7]; 32.4% in test [8]; 68.9% in test [9]; 55.3% in [10]; 28.7% in test [11]; 21.8% in [12]. Further, the growth in [13] is 81.1%; in test [14], 41.5%; in test [15], 44.1%; in test [16], 68.9%; in test [17], 69.4%; in [18], 59.1%. For the same molecule, the growth in test [19] is 21.5%; in test [20] it was 90.4%.

As to `CSc1nc2ccccc2cc1/C=C1/C=C(c2ccccc2)NC1=O`, the growth in test [1] was 93.2%; in test [2] it was 35.7%; in test [3], 86.9%; in [4] it was 86.6%; in test [5] it was 84.6%; in test [6], 87.2%. For the same molecule, the growth in [7] is 67%; in test [8], 96.4%; in test [9] it was 86.8%; in test [10], 66.8%; in test [11], 41.3%; in test [12], 38.9%. Moreover, the growth in test [13] was 79.3%; in [14] it was 80.1%; in [15], 78.8%; in test [16], 70.4%; in test [17], 82.3%; in [18], 64%. The growth is 74.4% in test [19] and 92.6% in test [20].

For `O=c1c2ccccc2n2cnc3ccc(Cl)c1c32`, the growth in test [1] was 62.8%; in [2], 97.2%; in test [3], 90.7%; in test [4], 90.7%; in test [5], 69.8%; in test [6], 86.9%. The growth in [7] was 85.9%; in [8] it was 88.4%; in [9], 95.7%; in [10] it was 83.9%; in test [11], 66.4%; in [12], 73.4%. In addition, the growth in [13] was 100%; in [14], 83.8%; in test [15], 78.4%; in [16] it was 85.2%; in test [17] it was 77%; in test [18], 64.6%. Besides, the growth in [19] is 62.8%; in [20], 92.2%.

For the molecule `N#CC1=C(c2ccccc2)Nc2c(c(-c3ccc(Cl)cc3)nn2-c2ccccc2)C12C(=O)Nc1ccc(Cl)cc12` (stereo not given), the growth in [1] was 86.1%; in [2], 65.9%; in test [3], 86.4%; in [4], 58.8%; in [5], 49.8%; in test [6] it was 55.3%. Also, the growth is 56.5% in test [7]; 85.2% in test [8]; 73% in [9]; 72.7% in [10]; 61.8% in test [11]; 47.8% in [12]. Moreover, the growth in test [13] is 6.22% (active); in test [14] it was 70.5%; in test [15], 64%; in test [16], 51%; in [17], 87.5%; in [18] it was 66%. Further, the results for the growth in test [19] and in test [20] were 77.5% and 90.8%, respectively.

On to `CCCCCCCCCCC(CN(CC)CC)C(O)c1ccccc1` (stereo not given), for which the growth is 29.1% in [1]; -21.2% (active) in test [2]; -37.3% (active) in test [3]; 10.1% in test [4]; -7.14% (active) in [5]; 40.5% in test [6]. Also, the growth in test [7] is 36.5%; in test [8], 32.1%; in [9], 18.2%; in test [10], -44.1% (active); in [11] it was 13.5%; in test [12], -2.44% (active). Besides, the growth in test [13] is 49.4%; in test [14], 51.5%; in test [15], 12.9%; in test [16], 25.9%; in [17] it was -93.8% (active); in test [18], -44.3% (active). Besides, the growth in [19] is -82% (active); in test [20], -61.6% (active).

Regarding `COC(=O)[C@]1(C)CCC[C@]2(C)[C@H]3C[C@H]4C(C(C)C)=C[C@]3(CC[C@H]21)[C@@H]1C(=O)CC[C@H](OCCC#N)[C@@H]14`, the growth was 89.2% in test [1]; 89.9% in test [2]; 85.9% in test [3]; 73.9% in test [4]; 55.5% in [5]; 74.3% in test [6]. Besides, the growth in test [7] is 77.7%; in [8], 91.7%; in test [9] it was 99.1%; in test [10], 82.5%; in test [11] it was 84.9%; in test [12], 69.6%. The growth is 87.6% in test [13]; 89.6% in test [14]; 77.6% in test [15]; 34.5% in [16]; 79.4% in test [17]; 69.3% in test [18]. In addition, the values for the growth in test [19] and in test [20] were 90.3% and 101%, respectively.

`Nc1ncnc2c1C(c1ccc(Br)cc1)c1sc3c(F)cccc3c1O2` (stereo not given): the growth in [1] was 102%; in [2] it was 99.1%; in test [3], 127%; in [4], 79.7%; in [5], 104%; in [6], 98.9%. The growth was 102% in [7]; 102% in [8]; 114% in test [9]; 103% in [10]; 97.1% in test [11]; 100% in test [12]. The growth was 83.7% in [13]; 110% in test [14]; 98% in test [15]; 87.4% in [16]; 96.2% in test [17]; 80.1% in test [18]. Moreover, the growth in [19] was 82.9%; in test [20], 119%.

For the molecule `COc1ccc(/C=N/NC(=O)c2ccc(-n3cc(-c4ccccc4)nn3)cc2)cc1OC`, the growth is 103% in [1]; 93.2% in test [2]; 77.8% in test [3]; 103% in test [4]; 110% in [5]; 93.8% in [6]. Further, the growth in test [7] was 97.7%; in test [8], 102%; in test [9] it was 103%; in test [10] it was 82.5%; in test [11] it was 97.6%; in test [12], 100%. Moreover, the growth in [13] was 94%; in test [14], 107%; in [15], 106%; in [16], 94%; in test [17], 89.2%; in [18], 76.7%. Also, the figures for the growth in [19] and in [20] were 94.5% and 88.8%, respectively.

As to `CC(C)=CCC[C@](C)(O)[C@H]1CC[C@]2(C)[C@@H]1CC[C@@H]1[C@@]3(C)C/C(=C/c4ccco4)C(=O)C(C)(C)[C@@H]3CC[C@]12C`, the growth is 113% in test [1]; 99.2% in [2]; 107% in test [3]; 101% in test [4]; 111% in [5]; 101% in test [6]. Besides, the growth in test [7] was 100%; in [8], 102%; in [9] it was 109%; in test [10], 104%; in test [11], 110%; in test [12] it was 111%. For the same molecule, the growth in [13] is 92.7%; in test [14] it was 103%; in [15], 101%; in test [16], 97.4%; in test [17] it was 102%; in [18], 91.7%. In addition, the results for the growth in [19] and in [20] were 101% and 102%, respectively.

On to `Cc1cc(C)c2c(c1)N(C)c1ncnc(-n3cnc4cc(C)ccc43)c1CC2C` (stereo not given), for which the growth was 14.2% in test [1]; 7.57% (active) in [2]; 45.2% in test [3]; 36.8% in [4]; -24.8% (active) in test [5]; 40.4% in [6]. Moreover, the growth is 1.91% (active) in test [7]; 6.25% (active) in test [8]; 45.3% in test [9]; 5.2% (active) in [10]; 23.4% in test [11]; 0.933% (active) in [12]. In addition, the growth in test [13] is 29.1%; in [14], 35.7%; in test [15] it was 14.6%; in test [16] it was 20.9%; in test [17], 8.49% (active); in test [18], 30.7%. Besides, the growth in test [19] is 46.5%; in [20] it was 62.9%.

Consider `O=c1[nH]c(-c2ccccc2)nc2sc3cc(O)ccc3c12`, for which the growth was 83.6% in test [1]; 25.9% in test [2]; 74.1% in [3]; 101% in test [4]; 82.2% in test [5]; 86.2% in test [6]. Besides, the growth in [7] is 95.3%; in [8] it was 82.8%; in test [9], 109%; in [10] it was 75.2%; in test [11] it was 69.4%; in [12] it was 106%. The growth is 83.2% in test [13]; 99.8% in [14]; 84.1% in test [15]; 77.3% in [16]; 86.3% in test [17]; 73.6% in [18]. The growth in [19] is 82.7%; in test [20], 93.9%.

`CCO/C=N/C1=C(C#N)C(c2ccc(Cl)cc2)c2sc3c(F)cccc3c2O1` (stereo not given): the growth in test [1] was 88.2%; in test [2] it was 24.6%; in [3], 71.3%; in [4], 71.3%; in [5], 76.9%; in test [6], 68.5%. Moreover, the growth in test [7] was 52.8%; in test [8] it was 81.6%; in [9], 89%; in [10], 46.1%; in test [11], 35.7%; in test [12] it was 89.5%. Also, the growth in [13] is 42.6%; in [14], 51.2%; in [15] it was 45.7%; in test [16], 67.1%; in test [17], 64.9%; in test [18], 35.9%. The results for the growth in test [19] and in [20] were 51.8% and 73.6%, respectively.

Consider `COC1=CC(c2ccc[nH]2)=N/C1=C\c1[nH]c(C)c(C(=O)OC(C)C)c1C`, for which the growth is 10.5% in test [1]; 2.07% (active) in test [2]; -74.3% (active) in [3]; -67% (active) in test [4]; -17.7% (active) in [5]; 6.34% (active) in [6]. For the same molecule, the growth in [7] was -76% (active); in test [8] it was -58.6% (active); in test [9], -37.7% (active); in test [10], -67.5% (active); in [11], -30.1% (active); in test [12], -11.6% (active). Moreover, the growth in test [13] is -15.7% (active); in test [14], 21.1%; in test [15], -26.7% (active); in test [16] it was 8.84% (active); in [17], -99.5% (active); in [18], -62.9% (active). The values for the growth in test [19] and in test [20] were -92.4% (active) and -54.5% (active), respectively.

The values are drawn from PubChem BioAssay (NCI).
